Compound activity from PubChem.
AMA1-RON2 inh: inhibitors of Plasmodium falciparum AMA1-RON2 interaction; hit rate 0.2% among 360,000; AlphaScreen AMA1-biotinylated RON2 peptide binding; Potency, µM (top dose mostly 58.2 µM), without a hit: at the top dose activity change, negative = inhibition, usual class: inhibitors;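 further: 0% = vehicle wells and -100% = peptide control; nearly all actives have a fitted effect of over 45% in size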
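AMA1 (3D7) with his tag at 25 nM final met compounds first, then biotinylated RON2 peptide at 25 nM; detection used donor plus acceptor beads, 10 µg/mL apiece, read by AlphaScreen after 30 min at room temperature.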
TbPYK inhibitor: T. brucei pyruvate kinase inhibition | Q57TT1 | TbPYK enzyme, Kinase-Glo Plus ATP luminescence, 45 min | Potency, µM (top dose mostly 76.8 µM), for inactives: top-dose activity, negative = inhibition, usual class: inhibitors | hit rate 0.12% among 410,000 | AID 624173; further: nearly all actives have a fitted effect of over 50% in size
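Activity of T. brucei pyruvate kinase was followed by Kinase-Glo Plus luminescence after the enzyme reacted 45 min at room temperature with 130 uM ADP (final) and substrate. Test compounds were added before ADP at multiple concentrations.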
LmPK inhibitor: LmPK (Leishmania mexicana) enzyme inhibition | purified LmPK, Kinase-Glo ATP luminescence, 1 h | Q27686 | hit rate 0.37% among 290,000 | Potency, µM (highest dose often 57.5 µM), inactives show top-dose activity change, negative = inhibition, hits mostly inhibitors
Target sequence (Q27686 whole entry, looked up): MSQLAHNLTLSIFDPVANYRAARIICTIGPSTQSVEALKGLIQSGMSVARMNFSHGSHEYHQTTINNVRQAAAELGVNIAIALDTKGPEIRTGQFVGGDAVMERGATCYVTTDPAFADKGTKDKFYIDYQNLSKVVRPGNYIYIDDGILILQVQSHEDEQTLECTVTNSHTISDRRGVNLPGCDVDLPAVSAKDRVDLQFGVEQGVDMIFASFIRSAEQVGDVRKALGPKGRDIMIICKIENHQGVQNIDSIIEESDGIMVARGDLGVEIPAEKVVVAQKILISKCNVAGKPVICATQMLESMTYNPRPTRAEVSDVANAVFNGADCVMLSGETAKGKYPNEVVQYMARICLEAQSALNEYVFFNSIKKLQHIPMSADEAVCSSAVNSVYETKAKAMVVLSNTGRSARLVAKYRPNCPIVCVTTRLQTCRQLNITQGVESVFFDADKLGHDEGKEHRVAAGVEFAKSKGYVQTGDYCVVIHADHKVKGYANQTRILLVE
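Purified LmPK (0.1 nM) converted ADP (0.1 mM) to ATP with PEP (0.5 mM) in imidazole buffer pH 7.2 with KCl and MgCl2, 1 h at room temperature. ATP was read by Kinase-Glo luminescence; data normalized to uninhibited and no-enzyme controls.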
RE007 growth inh: less growth of the S. pombe RE007 Vpr strain; AID 651644; hit rate 0.21% among 360,000; Potency, µM (top dose mostly 92.2 µM), for inactives: at the top dose activity change, negative = less growth, usual class: inhibitors; S. pombe RE007 Vpr strain, BacTiter-Glo ATP luminescence, 24 h; active means well fitted falling curve with a large enough effect; inconclusive means small, poorly fitted or top-dose-only effect; inactive means no such curve, though single readings can be large or run the other way; further: nearly all actives have a fitted effect of over 50% in size
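Fission yeast RE007 carrying one integrated HIV-1 vpr copy, seeded at OD 0.01 in PMG+AL medium with 23 nL pinned compound. Grown 24 h at 30 degrees; viability read by BacTiter-Glo luminescence after 5 min.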
Sm TGR inh: S. mansoni TGR enzyme inhibition. Q962Y6. purified TGR, DTNB reduction, TNB absorbance 405 nm. Potency, µM (series often up to 114 µM), without a hit: at the top dose activity change, negative = inhibition, usual class: inhibitors. hit rate 3% among 360,000. AID 485364; further: nearly all actives have a fitted effect of over 60% in size
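First, TGR (20 nM dispensed) and NADPH were mixed with compound. Second, a 15 min room-temperature incubation followed. Third, further NADPH and then DTNB were added to start the reaction. Finally, TNB absorbance was monitored kinetically.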
* marks the source's active call; other numbers are inactive results; ? = inconclusive; / = no result shown; [ ] = dose if it differs, or a comment. This is a sample that favours compounds with a hit; in the whole collection about 3.2% have one here. Unless noted, the call rests on the fitted dose curve; in most records, active means well fitted curve in the direction sought with a large enough effect; inconclusive means small, poorly fitted or top-dose-only effect, or another doubt; inactive means no such curve, though single readings can be large; an effect the other way counts as inactive or inconclusive. Unless noted, on the % scale 0 is the no-effect control and ±100 the full control effect; potency means the concentration at half of the fitted maximal effect.

SMILES	AMA1-RON2 inh	TbPYK inhibitor	LmPK inhibitor	RE007 growth inh	Sm TGR inh
Cc1cccc(NC(=O)CN2C(=O)C3(SCC(=O)N3c3ccccc3)c3ccccc32)c1 (stereo not drawn)	/	5.4%	/	/	-1.5%
Oc1ccccc1/C=N/c1c(-c2ccco2)nc2ccccn12	3.7%	-9.3%	?	-19.3%	50.1µM*
CCOc1ccccc1NC(=O)Cn1nnc2sc3c(c2c1=O)CCC(C(C)(C)C)C3 (stereo not drawn)	/	-0.8%	/	/	4.6%
CCN(CC)CCCn1c2c(c(SCC(=O)Nc3cccc(C(C)=O)c3)nc1=O)CCC2	-1.2%	-2.7%	/	10.3%	-9.9%
O=C(NC1=NCCS1)C1CCN(S(=O)(=O)c2ccc(Cl)cc2)CC1	0.0%	-9.6%	/	0.4%	50.1µM*
S=C(Nc1ccccc1)Nc1cc(Cl)ccc1Oc1ccccc1	75.4%	2.2%	8.5%	-20.9%	0.0%
CCCOc1ccc(C2c3c(-c4ccccc4O)n[nH]c3C(=O)N2CCCOCC)cc1OCC (stereo not drawn)	/	0.3%	/	/	-6.1%
COc1ccc(-n2nc(C(=O)Nc3ccc(C)cn3)c3c4ccccc4n(C)c3c2=O)cc1	/	-1.6%	/	/	1.3%
CC(/C=C/c1ccco1)=N\NC(=O)CNc1ccc2ccccc2c1	28.6%	2.2%	-0.1%	-15.9%	-24.0%
CCOc1ccc2c(c1)/C(=C(\C(Cl)=C(Cl)Cl)[N+](=O)[O-])N2	-7.5%	1.2%	0.7%	6.8%	5.62µM*
C/C(=N\O)c1ccc(OCC(=O)N2CCCCC2)cc1	/	0.3%	/	/	/
Cc1ccc(C2=NN(C(=O)CCC(=O)O)C(c3cccs3)C2)cc1 (stereo not drawn)	-1.4%	-0.2%	-2.2%	1.0%	14.7%
Cc1c(NC(=O)c2ccc(-c3ccc(F)cc3)o2)cccc1-c1nc2ncccc2o1	/	0.1%	/	/	-25.7%
Cc1ccc(OC(=O)COc2ccccc2C)cc1	25.0%	3.0%	0.1%	-4.3%	-3.6%
O=C(COc1ccccc1F)Nc1ccc2nc(SCC(=O)N3CCCC3)sc2c1	/	-1.1%	/	/	5.1%
COc1ccc(NCc2cc3cc4c(cc3n(CC(=O)Nc3ccccc3)c2=O)OCO4)cc1	/	6.6%	/	/	4.8%
O=C(Cc1ccc(S(=O)(=O)N2CCOCC2)s1)Nc1ccccc1Br	-9.7%	-3.3%	2.5%	8.3%	-15.4%
Cc1ccc(S(=O)(=O)Cn2nnnc2C(C)N2CCN(C(=O)c3ccco3)CC2)cc1 (stereo not drawn)	1.1%	1.3%	-3.4%	4.9%	44.7µM*
Cc1cc(-c2n[nH]c(=S)n2/N=C/C=C/c2ccco2)n[nH]1	46.2%	-37.7%	9.3%	6.1%	22.4µM*
CC(C)c1ccc(CNc2ccc3c(c2)ncn3C)cc1	-17.6%	0.5%	-2.1%	-19.2%	5.2%
CN(C)c1ccc(/C=C2\C(=O)NC(=O)N(CCc3ccc(F)cc3)C2=O)cc1	3.4%	-11.5%	0.1%	8.6%	3.98µM*
FC(F)(F)c1ccccc1NC(=S)Nc1cccc(Cl)c1	18.8%	-1.3%	1.9%	-11.1%	25.1µM*
NC(=O)CSc1oc(-c2ccco2)nc1S(=O)(=O)c1ccc(Br)cc1	-2.2%	-5.1%	-5.7%	5.5%	17.8µM*
Cc1nn(CC(=O)Nc2ccc3c(c2)nc2n3CCN(C3CCCCC3)C2)c(=O)c2ccccc12	6.7%	-0.3%	-1.2%	-7.8%	17.8µM*
CC(=O)c1sc(NC(=O)c2ccccc2F)nc1C	-21.3%	-8.9%	14.1µM*	-26.3%	8.6%
SMILES	AMA1-RON2 inh	TbPYK inhibitor	LmPK inhibitor	RE007 growth inh	Sm TGR inh
Cc1cc(O)cc2c1C(=O)/C(=C/c1ccco1)O2	-16.1%	-15.0%	-0.4%	-24.6%	31.6µM*
Cc1ccc(C)c(NC(=O)C(Sc2nncn2C)c2ccccc2)c1 (stereo not drawn)	10.2%	5.9%	0.2%	-23.5%	89.1µM*
Cc1occc1C(=O)NCc1cccc(CNC(=O)c2ccoc2C)c1	0.0%	-24.2%	7.3%	-5.9%	39.8µM*
Cc1ccccc1NC(=O)c1onc2c1CCCC2	-14.3%	-17.4%	12.6µM*	5.01µM*	0.3%
Cc1cc(C)nc(NC(=NCc2ccc3c(c2)OCO3)NC(=O)Nc2ccccc2)n1	0.0%	-0.4%	8.3%	-11.9%	1.41µM*
Cc1ccc(-c2cc(NC(=O)C(C)Oc3ccc(C)c(C)c3)on2)cc1 (stereo not drawn)	/	-0.2%	/	/	11.7%
Cc1cc(C)cc(NC(=O)CSCc2cc(=O)c3cc(Cl)ccc3[nH]2)c1	/	-11.1%	/	/	2.9%
COC(=O)c1ccccc1NC(=S)NC(=O)c1ccc2c(c1)OCO2	22.6%	1.9%	5.6%	1.5%	11.2µM*
O=c1/c(=C/c2ccccn2)sc2nc3ccccc3n12	9.9%	-8.4%	?	-16.4%	1.8%
CCN(CC)c1ccc(CNc2ccc3c(c2)ncn3C(C)(C)C)cc1	28.2µM*	-5.8%	-1.1%	6.3%	?
CS(=O)(=O)c1ccc(S(=O)CC(=O)OCc2ccccc2)c([N+](=O)[O-])c1 (stereo not drawn)	0.3%	5.0%	-0.3%	-17.4%	2.51µM*
S=c1[nH]nc(-c2ccccc2)n1/N=C/C=C/c1ccco1	45.4%	?	-1.2%	7.3%	?
COc1ccc(C2CC(c3ccc(C)o3)=NN2C(C)=O)cc1 (stereo not drawn)	-28.8%	-7.5%	-5.0%	-1.1%	0.6%
O=C(NNC(=S)NCc1ccccc1)c1ccc2c(c1)OCO2	61.3%[11.6 µM]	-12.4%	1.1%	2.2%	-5.6%
COc1ccc(CN2C(=O)CS/C2=N/N=C/c2ccccc2)cc1	1.3%	1.0%	-1.2%	-11.1%	12.9%
CC(=O)Oc1ccccc1C(=O)C=Cc1cccc([N+](=O)[O-])c1	7.7%	7.2%	/	25.1µM*	/
Cc1ccc(C(=O)N2CCc3ccccc32)o1	-19.5%	-29.5%	14.1µM*	?	-6.2%
Cc1ccc(N2C(=O)[C@@H]3[C@H](C2=O)C2c4ccccc4C=CN2[C@@H]3C(=O)c2ccco2)cc1 (stereo partly drawn)	0.0%	-0.4%	2.1%	-23.3%	28.2µM*
OC(CCN1CCCCC1)(c1ccccc1)C1CCCCC1 (stereo not drawn)	4.9%	-0.2%	-2.5%	8.8%[18.4 µM]	-0.1%
CCOc1ccc(NC(=O)c2c(NCc3sccc3C)sc3c2CCCCC3)cc1	/	-26.6%	/	/	7.94µM*
COc1cc(O)c(C=NN2C(=O)CSC2=S)c(OC)c1	-2.4%	?	/	7.7%	/
O=C(c1ccco1)N1CCN(C(=O)C2Cc3ccccc3CN2S(=O)(=O)c2ccc(F)cc2)CC1 (stereo not drawn)	8.3%	1.3%	3.4%	-4.0%	50.1µM*
O=C(Nc1cccc(-c2nc3ccccc3o2)c1)c1ccc(-c2ccc(Br)cc2)o1	/	2.8%	/	/	39.8µM*
CCCCc1nc(NCCO)c(C#N)c2c1CCCC2	-13.8%	-1.4%	0.9%	6.2%	-3.2%
